The record followed here is PubChem BioAssay (EPA / NIEHS).

Records with an inconclusive call do not appear. Active and inactive are the calls of the source. How the source made its calls, unless noted: active means hit-call score of the fitted dose curve at least 0.9, where 1 is the maximum; inactive means score below 0.9.

The nature of assay [1]: CCTE_Shafer_MEA_dev_correlation_coefficient_mean: CCTE's Neural Network Formation Assay for Mean Correlation Coefficient, Shafer Lab (AID 2284093).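 Further: well mean pairwise spike train correlation integrated as AUC over recording days 5 to 12; potency fitted for loss of correlation relative to DMSO vehicle wells.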 A digest of the protocol:
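Rat cortical cultures, 1.5 x 10^5 cells/well, dosed from day 0 for 12 days. Spontaneous spikes recorded DIV 5/7/9/12; electrode-pair correlation coefficients averaged, AUC taken. Fit in loss direction vs DMSO.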

A short description of assay [2]: UKN2_HCS_IMR90_neural_migration: University of Konstanz (UKN) Leist Lab Neural Crest Cell Migration Assay in human induced IMR90 Pluripotent Stem Cells (UKN2) (AID 2284204). Particulars: actives raise or lower the signal. A digest of the protocol: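 Stopper-exclusion migration (cMINC), human iPSC-derived neural crest cells; N2-S + EGF/FGF; compound added 24 h post-stopper removal, 24 h exposure. Readout: calcein-AM/Hoechst 30 min, HCS fluorescence imaging; bidirectional fitting, DMSO baseline.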

The nature of assay [3]: UKN4_HCS_LUHMES_neurite_outgrowth: University of Konstanz (UKN) Leist Lab Neurite Outgrowth Assay in human LUHMES cells (UKN4) (AID 2284206). Particulars: actives raise or lower the signal. The essentials: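 Read-out: calcein-AM neurite area by high-content fluorescence imaging, with Hoechst H-33342 viability counterstain, after 24 h chemical exposure of day-2 differentiated LUHMES cells. Activity fitted bidirectionally against DMSO baseline.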

Assay [4] in a line: IUF_NPC1b_proliferation_BrdU_72hr: Leibniz Research Institute for Environmental Medicine (IUF) 72-hour Neural Progenitor Cell Bromodeoxyuridine (BrdU) Proliferation Assay (NPC1b) (AID 2284207). The essentials: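 Luminescent BrdU ELISA measured DNA synthesis during the last 16 h of a 72 h exposure of primary human neural progenitor spheres grown with EGF and FGF. Signal was fitted relative to DMSO controls.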

The nature of assay [5]: IUF_NPC1a_proliferation_area_72hr: Leibniz Research Institute for Environmental Medicine (IUF) 72-hour Neural Progenitor Cell Proliferation Area Assay (NPC1a) (AID 2284208). A digest of the protocol:
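hNPC spheres (human fetal cortex, GW 16-19), one per poly-Hema U-bottom well; EGF+FGF medium; dosed day 0, no re-dosing; 72 h, 37C, 5% CO2; phase-contrast sphere area; DMSO = baseline; minus-GF = positive ctrl.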

Assay [6] can be described thus: IUF_NPC1_viability_72hr: Viability Assessment at 72 hours in the Leibniz Research Institute for Environmental Medicine (IUF) Neural Progenitor Cell Proliferation Assay (NPC1) (AID 2284209). The essentials:
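Alamar blue fluorescence (RFU) after 72 h exposure, normalized to DMSO baseline. hNPC spheres from GW 16-19 fetal cortex, single sphere per well in growth-factor medium; no compound renewal.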

Assay [7] in a line: UKN4_HCS_LUHMES_cell_viability: Viability Assessment in the University of Konstanz (UKN) Leist Lab Neurite Outgrowth Assay in human LUHMES cells (UKN4) (AID 2284232). The essentials:
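Day-2 differentiated LUHMES, 30000 cells/well, dosed ~30 min–2 h post-seeding; 24 h treatment incl. staining; Hoechst H-33342 + calcein-AM at 23.5 h; HCS imaging; DMSO-normalized, bidirectional fit.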

Assay [8] in a line: UKN2_HCS_IMR90_cell_viability: Viability Assessment in the University of Konstanz (UKN) Leist Lab Neural Crest Cell Migration Assay in human induced IMR90 Pluripotent Stem Cells (UKN2) (AID 2284233).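 Further: cells exposed to compound for 24 h after a 24 h migration phase.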 The essentials: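 Viability read as calcein-AM fluorescence by high-content imaging, Hoechst co-stain, 30 min. Human iPSC (IMR90) neural crest cells had migrated 24 h into stopper-defined gaps before 24 h chemical exposure. Fitted bidirectionally relative to DMSO.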

A short description of assay [9]: IUF_NPC2c_oligodendrocyte_migration_120hr: Leibniz Research Institute for Environmental Medicine (IUF) 120-hour Neural Progenitor Cell Migration Assay for Oligodendrocyte Migration (NPC2c) (AID 2284297).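 Further: O4-positive oligodendrocyte migration distance divided by radial glia migration distance.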 A digest of the protocol:
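hNPC spheres (GW 16-19 cortex), PDL/laminin, DMEM/F12 3:1 + 1% N2, 37C. Dosing day 0–5, half feed day 3, DMSO ≤0.1%. Fixed 120 h; O4 ICC + Hoechst, HCI. Readout: mean oligodendrocyte distance from sphere edge / radial glia distance.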

Assay [10] can be described thus: IUF_NPC2a_radial_glia_migration_120hr: Leibniz Research Institute for Environmental Medicine (IUF) 120-hour Neural Progenitor Cell Migration Assay for Radial Glia Migration (NPC2a) (AID 2284298). The essentials: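 Hoechst-stained nuclei imaged at 120 h; algorithm maps sphere core by densest nuclei, sets migration edge at density threshold, gives radial glia migration distance (um) per well vs DMSO. hNPC spheres (0.3 mm), PDL/laminin, DMEM/F12 3:1 + 1% N2.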

Assay [11] in a line: IUF_NPC2a_radial_glia_migration_72hr: Leibniz Research Institute for Environmental Medicine (IUF) 72-hour Neural Progenitor Cell Migration Assay for Radial Glia Migration (NPC2a) (AID 2284299). A digest of the protocol: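 Readout: mean of four manual brightfield measurements of radial glia migration distance (um) at 72 h. hNPC spheres (0.3 mm) exposed to 7 compound concentrations plus solvent control on PDL/laminin, 37C, 5% CO2; activity fitted relative to DMSO.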

Assay [12] in a line: IUF_NPC2b_neuronal_migration_120hr: Leibniz Research Institute for Environmental Medicine (IUF) 120-hour Neural Progenitor Cell Migration Assay for Neuron Migration (NPC2b) (AID 2284300). A digest of the protocol:
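hNPC spheres, PDL/laminin, DMEM:F12 3:1 + 1% N2, 37C/5% CO2; 7 concentrations + solvent control (DMSO ≤0.1%), 5 d exposure, half-feed day 3. Fix 120 h, TUBB3 ICC, HCI: mean neuron migration distance ÷ glia distance.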

Assay [13] in a line: IUF_NPC3_neuronal_differentiation_120hr: Leibniz Research Institute for Environmental Medicine (IUF) 120-hour Neuronal Differentiation Assay (NPC3) (AID 2284301). A digest of the protocol:
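hNPC spheres, PDL/laminin, DMEM/F12 3:1 + 1% N2, 37C, 5% CO2; 7 concentrations + solvent control, 5 d exposure, half-change day 3. Fix 120 h; TUBB3/Hoechst ICC, CNN neuron calling; % neurons vs nuclei, DMSO-normalized.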

Assay [14] can be described thus: IUF_NPC4_neurite_length_120hr: Leibniz Research Institute for Environmental Medicine (IUF) 120-hour Neuronal Morphology Assay for Neurite Length (NPC4) (AID 2284302). The essentials:
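hNPC spheres (0.3 mm, fetal brain GW 16-19) on PDL/laminin, DMEM:F12 3:1 + 1% N2, 37C 5% CO2; 7 concs + solvent control, day 0-5, half medium change d3; fix 120 h, TUBB3 ICC, mean neurite length um vs DMSO.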

Assay [15] is described as follows: IUF_NPC5_oligodendrocyte_differentiation_120hr: Leibniz Research Institute for Environmental Medicine (IUF) 120-hour Oligodendrocyte Differentiation Assay (NPC5) (AID 2284304; active means hit-call score of the fitted dose curve at least 0.9, where 1 is the maximum;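 further: primary human fetal neural progenitor spheres plated to migrate and differentiate; share of O4-positive cells among Hoechst nuclei found by CNN image analysis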). The essentials:
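hNPC spheres, fetal cortex GW 16-19; PDL/laminin, DMEM:F12 3:1 + 1% N2, 37C/5% CO2; 7 concentrations + solvent control, 5 d exposure, half-change day 3. Readout: %O4+ of Hoechst+ nuclei in migration area, CNN classification; DMSO baseline.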

Assay [16] is described as follows: IUF_NPC4_neurite_area_120hr: Leibniz Research Institute for Environmental Medicine (IUF) 120-hour Neuronal Morphology Assay for Neurite Area (NPC4) (AID 2284305; active means hit-call score of the fitted dose curve at least 0.9, where 1 is the maximum). The essentials:
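hNPC spheres on PDL/laminin, N2 medium, 37C/5% CO2; dosed day 0, half-medium refresh day 3; fixed 120 h; TUBB3/Hoechst ICC, high-content imaging; neurite area = mean pixels per neuron (nuclei excluded); DMSO baseline, max 0.1%.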

Assay [17] in a line: IUF_NPC2-5_cytotoxicity_72hr: Cytotoxicity Assessment at 72 hours in the Leibniz Research Institute for Environmental Medicine (IUF) Neural Progenitor Cell Migration and Differentiation Assay for Cytotoxicity (NPC2-5) (AID 2284306; active means hit-call score of the fitted dose curve at least 0.9, where 1 is the maximum;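 further: LDH release into supernatant measured by resorufin fluorescence marking membrane damage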). The essentials:
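hNPC spheres (0.3 mm), PDL/laminin, DMEM/F12 3:1 + 1% N2; cpd from d0, 7 concs + SC, DMSO max 0.1%; half-medium refresh d3. Readout: supernatant LDH via resorufin fluorescence (RFU), 72 h; gain-of-signal fit.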

Assay [18] in a line: IUF_NPC2-5_cell_number_120hr: Cell Number Assessment at 120 hours in the Leibniz Research Institute for Environmental Medicine (IUF) Neural Progenitor Cell Migration and Differentiation Assay (NPC2-5) (AID 2284308).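 Further: count of Hoechst-stained nuclei in migration zone around plated human neural progenitor spheres.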 A digest of the protocol:
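Hoechst-stained nuclei within the migration area were counted by automated high content imaging after 120 h. Single hNPC spheres differentiated on poly-D-lysine/laminin in DMEM/F12 (3:1) with 1% N2, compound present throughout, DMSO ≤0.1%.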

A short description of assay [19]: IUF_NPC2-5_viability_120hr: Viability Assessment at 120 hours in the Leibniz Research Institute for Environmental Medicine (IUF) Neural Progenitor Cell Migration and Differentiation Assay (NPC2-5) (AID 2284312). A digest of the protocol:
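Human fetal neural progenitor spheres (0.3 mm) plated on poly-D-lysine/laminin in N2 differentiation medium, exposed 120 h with half-medium refresh at day 3. Viability by alamar blue resazurin fluorescence; 7 concentrations, DMSO max 0.1%.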

The nature of assay [20]: IUF_NPC1_cytotoxicity_72hr: Cytotoxicity Assessment at 72 hours in the Leibniz Research Institute for Environmental Medicine (IUF) Neural Progenitor Cell Proliferation Assay (NPC1) (AID 2284332; active means hit-call score of the fitted dose curve at least 0.9, where 1 is the maximum;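 further: rising LDH signal means more cytotoxicity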). A digest of the protocol:
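LDH in supernatant, resazurin→resorufin fluorescence (RFU), 72 h exposure, no re-dosing. Cells: primary hNPC spheres, one per well, EGF+FGF medium, 37C/5% CO2, pH 7.2-7.6. Fit: positive direction vs baseline and dynamic range.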

Take `Brc1ccc(Oc2cc(Br)c(Br)cc2Br)c(Br)c1`: the half-maximal activity concentration (AC50) in assay [1] was 10 µM (active); in [3], 13.4 µM (active). The result in [2], in assay [4], in assay [5], in [6], in assay [7] and in assay [8] was inactive. Moreover, the outcome in [9], in [10], in assay [11], in assay [12], in assay [13] and in assay [14] was inactive. Moreover, the outcome in assay [15], in assay [16], in [17], in [18], in assay [19] and in [20] was inactive.

Usually AC50 stands for the concentration at which the activity in the assay is half-maximal.
